Source: PubChem BioAssay AID2402 (Southern Research Specialized Biocontainment Screening …, 2010)
Potency and affinity values are given separately. The source made the active and inactive calls.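 Rule for the calls: active = viability below 70% at one or more tested doses; inactive = viability above 70% at every dose tested.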

Experiment: cytotoxicity of synthesized analogs in Vero cells, SAR follow-up, cytotoxicity control for West Nile virus antiviral project, cell-based, set II (AID 2402)
Conditions: Vero E6 viability, CellTiter-Glo, 72 h; series mostly up to 100 µM

Compound | outcome
COc1ccccc1NC(=O)CSc1nc2ccccc2c(=O)n1-c1ccc(F)cc1 | inactive
Cc1cc(OC(=O)c2c(F)cccc2F)n(Cc2ccccc2)n1 | inactive
Nc1ccc2nc3n(c(=O)c2c1)CCC3 | inactive
O=c1c2c(F)cccc2nc2n1CCC2 | inactive
O=C(CSc1nc2ccccc2c(=O)n1-c1ccc(F)cc1)Nc1ccc2c(c1)OCCO2 | inactive
Cc1cccc2nc3n(c(=O)c12)CCC3 | inactive
COc1ccc(NC(=O)CSc2nc3ccccc3c(=O)n2-c2ccc(F)cc2)cc1 | inactive
Cc1ccc2nc3n(c(=O)c2c1)CCC3 | inactive
O=C(CSc1nc2ccccc2c(=O)n1-c1ccccc1)Nc1ccc2c(c1)CCC2 | inactive
CC(=O)Nc1ccc2nc3n(c(=O)c2c1)CCC3 | inactive
O=[N+]([O-])c1ccc2c(c1)C(O)N1CCCC1=N2 (stereo not given) | inactive
Cc1cccc2c(=O)n3c(nc12)CCC3 | inactive
CC1(O)c2cc(Br)ccc2N=C2CCCN21 (stereo not given) | inactive
O=c1c2cccc(Cl)c2nc2n1CCC2 | inactive
OC1c2cc(I)ccc2N=C2CCCN21 (stereo not given) | inactive
